Measurements reported in PubChem BioAssay (NCATS).
Inconclusive results are not listed. A call without a number means that no potency is given here. A number with no mark means an inactive call. Calls of active or inactive are those of the source. The call rests on the fitted dose curve; in most records, active means well fitted curve in the direction sought with a large enough effect; inconclusive means small, poorly fitted or top-dose-only effect, or another doubt; inactive means no such curve, though single readings can be large; an effect the other way counts as inactive or inconclusive. Where a SMILES comes first, the peptide text is derived from it. Bridges are numbered along the chain shown (N, C = ends). [ ]: non-standard residue; d: D form. The star is where a group is joined. X1 = CC[C@@H](C)[C@@H](N)C1=N[C@H](C(=O)*)CS1; d(aIle) = CC[C@H](C)[C@@H](N)C(=O)O; dOrn = NCCC[C@@H](N)C(=O)O

Assay: qHTS assay to identify small molecule inhibitors of chordoma cells - UCH-1 (AID 1259355); further: nearly all actives have a fitted effect of over 55% in size
Details: UCH-1 chordoma viability, CellTiter-Glo, 48 h, combination, with auranofin plus four topoisomerase inhibitors; series mostly up to 46.1 µM
How it was run: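 Seed 800 cells per well; incubate overnight at 37 C, 5% CO2. Add test compounds (15 concentrations), then the auranofin–topoisomerase-agent combination. Incubate 48hr, add CellTiter-Glo, wait 30min, read luminescence.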
With `O=P(O)(O)OC[C@H]1O[C@](O)(COP(=O)(O)O)[C@@H](O)[C@@H]1O` the Potency was “inactive”. With `C=C1c2c(Cl)ccc(O)c2C(O)=C2C(=O)[C@]3(O)C(O)=C(C(N)=O)C(=O)[C@@H](N(C)C)[C@@H]3[C@@H](O)[C@H]12` the Potency was “inactive”. Compound `Cc1cc(C)c(NC(=O)C[C@H](CC(=O)O)c2cccc3ccccc23)c(C(=O)N2CCC3(CCCC3)CC2)c1` has an activity, negative = inhibition of -1.62% [at 1.88 µM].

Assay: qHTS assay to identify small molecule inhibitors of chordoma cells - UCH-2 (AID 1259356)
Details: UCH-2 chordoma viability, CellTiter-Glo ATP luminescence, 48 h; series mostly up to 46.1 µM
For `O=P(O)(O)OC[C@H](O)CO`, the Potency was “inactive”. In the case of `NC[C@@H]1CC[C@@H](N)[C@@H](O[C@H]2[C@H](O)[C@@H](O[C@H]3O[C@H](CO)[C@@H](O)[C@H](N)[C@H]3O)[C@H](N)C[C@@H]2N)O1`, the Potency was “inactive”. For `N=C(N)n1cccn1`, the Potency was “inactive”. For `CCOC(=O)c1cc(-c2ccccc2)nc2ccc(C)cc12`, the Potency was “inactive”. In the case of `CC(C)(C)NCC(O)c1ccc(O)c(CO)n1` (centres undefined), the Potency was “inactive”. For `CC[C@@H](C)[C@@H](N)C1=N[C@H](C(=O)N[C@@H](CC(C)C)C(=O)N[C@@H](CCC(=O)O)C(=O)N[C@@H](C(=O)N[C@@H]2CCCCNC(=O)[C@@H](CC(N)=O)NC(=O)[C@@H](CC(=O)O)NC(=O)[C@@H](Cc3cnc[nH]3)NC(=O)[C@@H](Cc3ccccc3)NC(=O)[C@@H]([C@H](C)CC)NC(=O)[C@@H](CCCN)NC2=O)[C@@H](C)CC)CS1` (X1-LE[d(aIle)][dK][dOrn][dI][dF][dH][dD][dN]; lactam 4-C), the Potency was “inactive”. With `CC1CCC(NC(=O)N(CCCl)N=O)CC1` (centres undefined) the Potency was “inactive”. In the case of `NC(=O)CC[C@@H]1NC(=O)[C@H](Cc2ccccc2)NC(=O)[C@H](Cc2ccc(O)cc2)NC(=O)[C@@H](N)CSSC[C@@H](C(=O)N2CCC[C@H]2C(=O)N[C@@H](CCCN=C(N)N)C(=O)NCC(N)=O)NC(=O)[C@H](CC(N)=O)NC1=O`, the Potency was “inactive”. In the case of `O=C(O)COc1ccccc1/C=N/NC(=O)c1ccncc1`, the Potency was “inactive”. In the case of `CCCCC[C@H](O)/C=C/[C@H]1[C@H](O)CC(=O)[C@@H]1C/C=C\CCCC(=O)O`, the Potency was “inactive”. In the case of `CCCCCCCCCCCCCCCCCC[N+](C)(C)CCC[Si](OC)(OC)OC`, the Potency was “inactive”. For `NC(=O)Oc1ccc(Cc2ccccc2)cc1`, the Potency was “inactive”. With `C(=C\c1ccncc1)/c1ccccc1` the Potency was “inactive”. With `FCOC(C(F)(F)F)C(F)(F)F` the Potency was “inactive”. With `Cc1c(Cl)cccc1Nc1ncccc1C(=O)O` the Potency was “inactive”. For `CC/C(=C(/CC)c1ccc(OP(=O)(O)O)cc1)c1ccc(OP(=O)(O)O)cc1`, the Potency was “inactive”. For `NC(=O)OCC(O)COc1ccc(Cl)cc1` (centres undefined), the Potency was “inactive”. In the case of `CC(=O)Nc1ccc(OC(C)=O)cc1`, the Potency was “inactive”. For `C[C@@H]1O[C@@H]1P(=O)(O)O`, the Potency was “inactive”. For `CC(C)CCCC(C)NC(C)C` (centres undefined), the Potency was “inactive”. With `Cc1cc(C(=O)NCCc2ccc(S(=O)(=O)NC(=O)NN3CCCCCC3)cc2)no1` the Potency was “inactive”. In the case of `O=C(O)CN(CC(=O)O)CC1=CC2C(=CC1=O)Oc1cc(O)c(CN(CC(=O)O)CC(=O)O)cc1C21OC(=O)c2ccccc21` (centres undefined), the Potency was “inactive”. With `COc1ccc(/C=C/C(=O)O)cc1` the Potency was “inactive”. For `COc1ccc(C(=O)c2ccc(C)cc2)c(O)c1`, the Potency was “inactive”. In the case of `C=CC1=C(C(=O)O)N2C(=O)[C@@H](NC(=O)/C(=N/OCC(=O)O)c3csc(N)n3)[C@H]2SC1` (stereo in doubt), the Potency was “inactive”. With `C[Se]CC[C@H](N)C(=O)O` the Potency was “inactive”. In the case of `CCCCC[C@H](O)/C=C/[C@H]1[C@H](O)CC(=O)[C@@H]1CCCCCCC(=O)O`, the Potency was “inactive”. With `COc1cc(C)c(/C=C/C(C)=C/C=C/C(C)=C/C(=O)O)c(C)c1C` the Potency was “inactive”. In the case of `CC1(C)S[C@@H]2[C@H](NC(=O)C3(N)CCCCC3)C(=O)N2[C@H]1C(=O)O`, the Potency was “inactive”. For `CN[C@@H]1[C@@H](O)[C@@H](O[C@@H]2[C@@H](O)[C@H](O[C@H]3O[C@H](CN)[C@@H](O)[C@H](O)[C@H]3O)[C@@H](N)C[C@H]2NC(=O)C(O)CN)OC[C@]1(C)O` (some centres undefined), the Potency was “inactive”. For `CC(C)[C@@H](N)C(=O)O`, the Potency was “inactive”. With `CC(C)CN(C[C@@H](O)[C@H](Cc1ccccc1)NC(=O)O[C@@H]1CCOC1)S(=O)(=O)c1ccc(N)cc1` the Potency was “inactive”. For `CCCCCCCCCCCCCC(=O)OCC(COP(=O)([O-])OCC[N+](C)(C)C)OC(=O)CCCCCCCCCCCCC` (centres undefined), the Potency was “inactive”. In the case of `CNC(=O)[C@H](Cc1c[nH]c2ccccc12)NC(=O)[C@@H](CC(=O)NO)CC(C)C`, the Potency was “inactive”. For `N[C@H](CC(=O)O)C(=O)O`, the Potency was “inactive”. In the case of `O=P(O)(O)OC[C@H]1O[C@](O)(COP(=O)(O)O)[C@@H](O)[C@@H]1O`, the Potency was “inactive”. In the case of `C=C1c2c(Cl)ccc(O)c2C(O)=C2C(=O)[C@]3(O)C(O)=C(C(N)=O)C(=O)[C@@H](N(C)C)[C@@H]3[C@@H](O)[C@H]12`, the Potency was “inactive”. With `Cc1cc(C)c(NC(=O)C[C@H](CC(=O)O)c2cccc3ccccc23)c(C(=O)N2CCC3(CCCC3)CC2)c1` the Potency was “inactive”.

Assay: P-glycoprotein substrates identified in KB-8-5-11 adenocarcinoma cell line, qHTS therapeutic library screen (AID 1346987); further: nearly all actives have a fitted effect of over 65% in size
Details: KB-8-5-11 (P-gp overexpressing) viability, CellTiter-Glo, 72 h; series mostly up to 44.5 µM
How it was run: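 P-gp-mediated resistance screen: KB-8-5-11 cells treated 72 h with compounds in dose-response. CellTiter-Glo viability.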
In the case of `O=P(O)(O)OC[C@H](O)CO`, the Potency was “inactive”. With `NC[C@@H]1CC[C@@H](N)[C@@H](O[C@H]2[C@H](O)[C@@H](O[C@H]3O[C@H](CO)[C@@H](O)[C@H](N)[C@H]3O)[C@H](N)C[C@@H]2N)O1` the Potency was “inactive”. With `N=C(N)n1cccn1` the Potency was “inactive”. In the case of `CCOC(=O)c1cc(-c2ccccc2)nc2ccc(C)cc12`, the Potency was “inactive”. For `CC(C)(C)NCC(O)c1ccc(O)c(CO)n1` (centres undefined), the Potency was “inactive”. With `CC[C@@H](C)[C@@H](N)C1=N[C@H](C(=O)N[C@@H](CC(C)C)C(=O)N[C@@H](CCC(=O)O)C(=O)N[C@@H](C(=O)N[C@@H]2CCCCNC(=O)[C@@H](CC(N)=O)NC(=O)[C@@H](CC(=O)O)NC(=O)[C@@H](Cc3cnc[nH]3)NC(=O)[C@@H](Cc3ccccc3)NC(=O)[C@@H]([C@H](C)CC)NC(=O)[C@@H](CCCN)NC2=O)[C@@H](C)CC)CS1` (X1-LE[d(aIle)][dK][dOrn][dI][dF][dH][dD][dN]; lactam 4-C) the Potency was “inactive”. For `CC1CCC(NC(=O)N(CCCl)N=O)CC1` (centres undefined), the Potency was “inactive”. In the case of `NC(=O)CC[C@@H]1NC(=O)[C@H](Cc2ccccc2)NC(=O)[C@H](Cc2ccc(O)cc2)NC(=O)[C@@H](N)CSSC[C@@H](C(=O)N2CCC[C@H]2C(=O)N[C@@H](CCCN=C(N)N)C(=O)NCC(N)=O)NC(=O)[C@H](CC(N)=O)NC1=O`, the Potency was “inactive”. For `O=C(O)COc1ccccc1/C=N/NC(=O)c1ccncc1`, the Potency was “inactive”. For `CCCCC[C@H](O)/C=C/[C@H]1[C@H](O)CC(=O)[C@@H]1C/C=C\CCCC(=O)O`, the Potency was “inactive”. In the case of `CCCCCCCCCCCCCCCCCC[N+](C)(C)CCC[Si](OC)(OC)OC`, the Potency was “inactive”. With `NC(=O)Oc1ccc(Cc2ccccc2)cc1` the Potency was “inactive”. In the case of `C(=C\c1ccncc1)/c1ccccc1`, the Potency was “inactive”. In the case of `FCOC(C(F)(F)F)C(F)(F)F`, the Potency was “inactive”. With `Cc1c(Cl)cccc1Nc1ncccc1C(=O)O` the Potency was “inactive”. With `CC/C(=C(/CC)c1ccc(OP(=O)(O)O)cc1)c1ccc(OP(=O)(O)O)cc1` the Potency was “inactive”. For `NC(=O)OCC(O)COc1ccc(Cl)cc1` (centres undefined), the Potency was “inactive”. With `CC(=O)Nc1ccc(OC(C)=O)cc1` the Potency was “inactive”. With `C[C@@H]1O[C@@H]1P(=O)(O)O` the Potency was “inactive”. In the case of `CC(C)CCCC(C)NC(C)C` (centres undefined), the Potency was “inactive”. In the case of `Cc1cc(C(=O)NCCc2ccc(S(=O)(=O)NC(=O)NN3CCCCCC3)cc2)no1`, the Potency was “inactive”. For `O=C(O)CN(CC(=O)O)CC1=CC2C(=CC1=O)Oc1cc(O)c(CN(CC(=O)O)CC(=O)O)cc1C21OC(=O)c2ccccc21` (centres undefined), the Potency was “inactive”. In the case of `COc1ccc(/C=C/C(=O)O)cc1`, the Potency was “inactive”. With `COc1ccc(C(=O)c2ccc(C)cc2)c(O)c1` the Potency was “inactive”. In the case of `C=CC1=C(C(=O)O)N2C(=O)[C@@H](NC(=O)/C(=N/OCC(=O)O)c3csc(N)n3)[C@H]2SC1` (stereo in doubt), the Potency was “inactive”. For `C[Se]CC[C@H](N)C(=O)O`, the Potency was “inactive”. In the case of `CCCCC[C@H](O)/C=C/[C@H]1[C@H](O)CC(=O)[C@@H]1CCCCCCC(=O)O`, the Potency was “inactive”. For `COc1cc(C)c(/C=C/C(C)=C/C=C/C(C)=C/C(=O)O)c(C)c1C`, the Potency was “inactive”. With `CC1(C)S[C@@H]2[C@H](NC(=O)C3(N)CCCCC3)C(=O)N2[C@H]1C(=O)O` the Potency was “inactive”. In the case of `CN[C@@H]1[C@@H](O)[C@@H](O[C@@H]2[C@@H](O)[C@H](O[C@H]3O[C@H](CN)[C@@H](O)[C@H](O)[C@H]3O)[C@@H](N)C[C@H]2NC(=O)C(O)CN)OC[C@]1(C)O` (some centres undefined), the Potency was “inactive”. With `CC(C)[C@@H](N)C(=O)O` the Potency was “inactive”. With `CC(C)CN(C[C@@H](O)[C@H](Cc1ccccc1)NC(=O)O[C@@H]1CCOC1)S(=O)(=O)c1ccc(N)cc1` the Potency was “inactive”. For `CCCCCCCCCCCCCC(=O)OCC(COP(=O)([O-])OCC[N+](C)(C)C)OC(=O)CCCCCCCCCCCCC` (centres undefined), the Potency was “inactive”. For `CNC(=O)[C@H](Cc1c[nH]c2ccccc12)NC(=O)[C@@H](CC(=O)NO)CC(C)C`, the Potency was “inactive”. For `N[C@H](CC(=O)O)C(=O)O`, the Potency was “inactive”. In the case of `O=P(O)(O)OC[C@H]1O[C@](O)(COP(=O)(O)O)[C@@H](O)[C@@H]1O`, the Potency was “inactive”. For `C=C1c2c(Cl)ccc(O)c2C(O)=C2C(=O)[C@]3(O)C(O)=C(C(N)=O)C(=O)[C@@H](N(C)C)[C@@H]3[C@@H](O)[C@H]12`, the Potency was “inactive”. For `Cc1cc(C)c(NC(=O)C[C@H](CC(=O)O)c2cccc3ccccc23)c(C(=O)N2CCC3(CCCC3)CC2)c1`, the Potency was “inactive”.
